The values below come from PubChem BioAssay (EPA / NIEHS).

Inconclusive results are not listed. The source made the active and inactive calls. The calls were made as follows: active = hit-call score of the fitted dose curve at least 0.9, where 1 is the maximum; inconclusive = response in the unintended direction; inactive = score below 0.9.

The target in this test is Cellular tumor antigen p53 (Homo sapiens) (UniProt P04637). The experiment in a line: TOX21_p53_BLA_p4_ratio: Tox21 HCT-116 p53 Agonism Beta-lactamase Assay, Ratio, Phase 4 (AID 2283601). In outline: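 HCT116 cells carrying an inducible beta-lactamase reporter were plated at 4000 cells/well, rested 5 h, then exposed to compounds in DMSO (217-fold dilution) for 16 h at 37C. CCF4-AM substrate was loaded 2 h at room temperature; 460/530 nm emission ratio scored gain-of-signal versus DMSO.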
Sequence of Cellular tumor antigen p53 (Homo sapiens) (P04637 whole entry, looked up): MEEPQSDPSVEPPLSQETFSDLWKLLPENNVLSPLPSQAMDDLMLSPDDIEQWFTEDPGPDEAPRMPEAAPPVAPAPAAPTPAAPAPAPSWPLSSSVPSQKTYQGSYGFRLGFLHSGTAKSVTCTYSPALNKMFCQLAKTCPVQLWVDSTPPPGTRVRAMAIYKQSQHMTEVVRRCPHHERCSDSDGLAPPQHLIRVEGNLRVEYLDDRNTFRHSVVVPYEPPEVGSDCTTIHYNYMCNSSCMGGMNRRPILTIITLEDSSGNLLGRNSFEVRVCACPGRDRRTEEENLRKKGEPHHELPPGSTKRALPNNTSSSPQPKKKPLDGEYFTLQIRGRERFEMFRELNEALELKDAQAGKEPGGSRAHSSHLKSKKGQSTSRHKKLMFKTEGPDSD
Take `NCCCNCCSP(=O)(O)O`: the outcome was inactive.
As to `COc1c(N2C[C@@H]3CCCN[C@@H]3C2)c(F)cc2c(=O)c(C(=O)O)cn(C3CC3)c12`, the result was inactive.
`CCCc1ccc(C(=O)O)cc1`: the result was inactive.
In the case of `Cn1cc(S(C)=O)c(=O)c2ccc(F)cc21` (centres undefined), the result was inactive.
